Results on seven sequences are retold here after the supplement of paper PMC6555819.

Common to all, as to assay: PBM binding z-score (relative to random genomic background probes); higher = stronger binding; sequences stand for … in GC…GCGATTGACAGCGTAGAATGAAGG
Test [1] deals with FXR:RXRa (NR concentration 270 nM, RXRa partner concentration 90 nM). The gist of the method: (§1)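 On custom Agilent 4×180K arrays, double-stranded probes with 34-nt variable regions carried direct-repeat seeds, single-nucleotide variants, half-site ablations or random human genomic background. Ligand-free nuclear receptor dimers were applied for 1 h, and binding was read with antibodies against each partner (one per run). Binding z-scores come from regression-normalized fluorescence, with the random background probes as reference.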

Test [2] has as its system LXRa:RXRa (NR concentration 270 nM, RXRa partner concentration 90 nM). The gist of the method:
as §1

Test [3] concerns LXRa homodimer (NR concentration 270 nM). The gist of the method:
as §1

The subject of test [4] is LXRb:RXRa (NR concentration 270 nM, RXRa partner concentration 90 nM). The gist of the method: as §1
Test [5] relates to LXRb homodimer (NR concentration 270 nM). The gist of the method: as §1
The subject of test [6] is PPARa:RXRa (NR concentration 270 nM, RXRa partner concentration 90 nM). The gist of the method: as §1
Test [7] concerns PPARg:RXRa (NR concentration 180 nM, RXRa partner concentration 90 nM). The gist of the method:
as §1

Test [8] deals with PPARg:RXRa 270nM:90nM, anti-RXR (NR concentration 270 nM, RXRa partner concentration 90 nM). The gist of the method:
as §1

Test [9] has as its system PPARg:RXRa 30nM:10nM, anti-RXR (NR concentration 30 nM, RXRa partner concentration 10 nM). The gist of the method:
as §1

The test system of test [10] is PPARg:RXRa 90nM:30nM, anti-RXR (NR concentration 90 nM, RXRa partner concentration 30 nM). The gist of the method: as §1
Test [11] relates to PPARg:RXRa DBDmut IVT, anti-RXR (DBD mutation: RXRa K156A/R161A, NR concentration 270 nM, RXRa partner concentration 90 nM). The gist of the method: as §1
The test system of test [12] is PPARg:RXRa IVT, anti-PPARg (NR concentration 270 nM, RXRa partner concentration 90 nM). The gist of the method: as §1
Test [13] relates to PPARg DBDmut:RXRa IVT, anti-PPARg (DBD mutation: PPARg1 K132A/R137A, NR concentration 270 nM, RXRa partner concentration 90 nM). The gist of the method:
as §1

In test [14] the test system is PPARg DBDmut IVT, anti-PPARg (DBD mutation: PPARg1 K132A/R137A, NR concentration 270 nM). The gist of the method:
as §1

In test [15] the test system is PPARg homodimer (NR concentration 180 nM). The gist of the method:
as §1

In test [16] the test system is PXR:RXRa (NR concentration 270 nM, RXRa partner concentration 90 nM). The gist of the method:
as §1

Test [17] relates to PXR homodimer (NR concentration 270 nM). The gist of the method: as §1
In test [18] the test system is RARa:RXR (NR concentration 270 nM, RXRa partner concentration 90 nM). The gist of the method:
as §1

For test [19], the system named is RARa homodimer (NR concentration 270 nM). The gist of the method:
as §1

Test [20] has as its system RARb:RXRa (NR concentration 270 nM, RXRa partner concentration 90 nM). The gist of the method:
as §1

As to TGGAGTAGGTTAGGGGCATTCAGAATGGCGTCGA, the PBM binding z-score was determined as 1.13 in test [1]; 0.934 in [2]; 0.271 in test [3]; 1.91 in [4]; 1.89 in test [5]; 1.98 in [6]. Moreover, the PBM binding z-score in [7] is 2.21; in [8], 3.05; in test [9], 1.46; in [10] it was 2.46; in [11], 2.77; in [12], 3.44. Also, the PBM binding z-score came to 1.09 in test [13]; 0.719 in [14]; 2.02 in test [15]; 1.18 in test [16]; 1.43 in test [17]; 0.932 in test [18]. The PBM binding z-score in test [19] came out at 0.935; in test [20], 1.6.

As to GGAACGAAGGCATTCGAGTTGATAGCATGGCGAT, the PBM binding z-score in [1] is -0.551; in test [2], -0.66; in test [3], -0.692; in [4], -1.09; in test [5], -1.23; in test [6], -1.8. Also, the PBM binding z-score in test [7] was 0.416; in test [8], -0.825; in test [9] it was -0.794; in [10], -0.901; in [11], -0.318; in test [12], -0.69. In addition, the PBM binding z-score in [13] is -0.596; in test [14], -0.862; in [15], -1.41; in [16], -0.315; in test [17], -0.602; in test [18] it was -0.623. The results for the PBM binding z-score in test [19] and in test [20] were -0.628 and -0.659, respectively.

Consider CCGACTGGGGCAGAAAGGTTACCTTACCATCCGG, for which the PBM binding z-score was -0.0725 in [1]; 0.286 in test [2]; -0.251 in [3]; 0.547 in test [4]; -1.39 in [5]; 1.73 in test [6]. Also, the PBM binding z-score in [7] was 1.36; in test [8], 2.55; in test [9] it was 0.398; in [10], 1.91; in [11] it was 1.43; in [12], 1.85. In addition, the PBM binding z-score in test [13] is -1.35; in test [14] it was -1.29; in test [15], 0.0892; in test [16], 0.658; in test [17], -0.611; in [18], 1.48. Also, the PBM binding z-score in test [19] was -0.873; in test [20], 1.5.

In the case of TCATATAGGTAGTACAGGTGAAAGTCGGCATCTA, the PBM binding z-score in test [1] was determined as 1.11; in [2] it was 1.01; in [3], 0.38; in [4] it was 0.84; in test [5], 0.0864; in test [6], 1.2. The PBM binding z-score was 0.65 in test [7]; 2.23 in test [8]; 3.57 in [9]; 3.13 in test [10]; 2.26 in test [11]; 1.52 in test [12]. The PBM binding z-score in [13] came out at 1.27; in [14], 1.09; in [15], 1.08; in test [16], 0.715; in test [17], 0.204; in [18], 1.16. The PBM binding z-score came to 1.16 in test [19] and 0.562 in [20].

Consider GCTAGTTGGTCAGTAAAAGGACACACACCGGTCG, for which the PBM binding z-score in test [1] was -0.0634; in test [2], -0.0918; in [3] it was 0.213; in test [4] it was -0.44; in test [5], -0.0401; in test [6], -0.104. For the same sequence, the PBM binding z-score is 0.654 in [7]; 0.282 in [8]; -0.0614 in test [9]; -0.0124 in test [10]; 0.16 in test [11]; 0.5 in test [12]. Moreover, the PBM binding z-score in test [13] was 0.0692; in [14], -0.305; in test [15], 0.811; in test [16], -0.134; in test [17], 0.246; in [18], 0.153. For the same sequence, the PBM binding z-score in test [19] was 0.849; in [20], 1.61.

Turning to TCTCGGAGGACACGAAGGTCAGAGATTTCCAGAG, the PBM binding z-score in test [1] is 1.38; in [2], 0.932; in test [3], 0.277; in test [4], 1.25; in test [5], -0.387; in test [6], 1.83. Further, the PBM binding z-score in test [7] stood at 0.75; in test [8], 1.93; in [9], 2.37; in test [10], 2.23; in test [11] it was 1.66; in test [12], 1.24. The PBM binding z-score was -0.127 in test [13]; -0.972 in [14]; 1.21 in test [15]; 1.86 in test [16]; 1.02 in [17]; 2.11 in [18]. Besides, the figures for the PBM binding z-score in test [19] and in test [20] were -0.144 and 3.4, respectively.

Turning to CCGCGGAGGACAGAAGGTCAGAGCTGTCCGCTTT, the PBM binding z-score in test [1] is 1.22; in test [2] it was 1.49; in test [3], -0.1; in test [4], 0.955; in test [5], -1.05; in test [6], 1.77. Besides, the PBM binding z-score is -0.261 in [7]; 0.596 in [8]; -0.857 in [9]; 0.289 in test [10]; -0.00504 in [11]; 0.1 in test [12]. Besides, the PBM binding z-score in test [13] was -1.81; in [14], -2.04; in [15] it was 0.973; in test [16], 1.42; in test [17], -0.53; in test [18] it was 2.3. For the same sequence, the PBM binding z-score in test [19] is -0.744; in [20] it was 3.25.
